MCF10A rerep – DNA re-replication induction in MCF 10a cells; MCF 10A DNA re-replication, Hoechst nuclear intensity, 48 h; Potency, µM (titrated, usually from 46.1 µM), inactives show at the top dose activity, positive = re-replication, hits mostly activators; actives 2.9% (n = 350,000); AID 624296; also: % of control where 0% means no effect; nearly all actives have a fitted effect of over 50% in size
HT1080 IDH1KD tx – toxicity to HT-1080 IDH1 knockdown cells (counter line) | HT-1080 IDH1 knockdown viability, ATP luminescence, 48 h | Potency, µM (series often up to 46.1 µM), inactives show at the highest dose activity, negative = toxicity, hits mostly cytotoxic | actives 2% (n = 360,000);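 also: 0% = DMSO wells and -100% = cell-free medium wells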
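IDH1KD HT-1080 cells, 750/well, RPMI + 5% FBS; compound pinned after 2 h settling; 48 h, 37 °C; CellTiter-Glo luminescence; % activity normalised to DMSO and no-cell wells; curves fitted, classed by r2 and efficacy.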
KB-V1 cytotox – kills drug-selected multidrug resistant KB-V1 cells. KB-V1 MDR cells viability, CellTiter-Glo, 72 h. Potency, µM (titrated, usually from 46.1 µM), usual class: cytotoxic. AID 1347076. actives 3.4% (n = 400,000); also: % is scaled to controls: 0 for no effect and ±100 for the full control effect; nearly all actives have a fitted effect of over 60% in size
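Following 72 h at 37 degrees C with compound, KB-V1 cell viability was read by CellTiter-Glo luminescence, medium being phenol-red-free DMEM plus 10% FBS; concentration-response parameters came from normalized, curve-fitted qHTS data.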
HT1080NT lethal – kills 2HG-producing HT-1080-NT fibrosarcoma cells; Potency, µM (top dose mostly 46.1 µM), inactives show at the top dose activity, negative = less viability, actives largely listed as cytotoxic; actives 1.6% (n = 360,000); AID 686970; HT-1080-NT fibrosarcoma viability, CellTiter-Glo ATP luminescence, 48 h;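 also: NT is the 2HG producing partner of a matched IDH1 knockdown line; 0% = DMSO-treated cells and -100% = media-only wells without cells; nearly all actives have a fitted effect of over 55% in size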
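HT-1080-NT fibrosarcoma cells (2HG-overproducing), 750 cells/well in RPMI with 5% FBS, dosed after 2 h and incubated 48 h at 37C. CellTiter-Glo luminescence normalized to DMSO and no-cell wells; concentration-response curves fitted and classed.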
SW480 rerep – induces DNA re-replication in SW480 colon adenocarcinoma cells; SW480 DNA re-replication, Hoechst DNA content imaging, 48 h; Potency, µM (top dose mostly 46.1 µM), for the others: at the highest dose re-replication activation, actives largely listed as activators; actives 1.8% (n = 340,000); AID 624297; also: % of control where 0% means no effect; nearly all actives have a fitted effect of over 55% in size
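First, 250 cells per well were seeded. Next, compound or vehicle (23 nL) was pinned in, plates sat 48 hr at 37 C. Finally Hoechst was added for 40 min before fluorescence scanning.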
KB-3-1 tox – kills parental KB-3-1 adenocarcinoma cells; AID 1347075; KB-3-1 viability, CellTiter-Glo ATP luminescence, 72 h; Potency, µM (highest dose often 46.1 µM), hits mostly cytotoxic; actives 1.4% (n = 400,000); also: % is scaled to controls: 0 for no effect and ±100 for the full control effect; nearly all actives have a fitted effect of over 60% in size
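Parental KB-3-1 adenocarcinoma cells in phenol-red-free DMEM with 10% FBS were pin-treated with compounds at several concentrations, incubated 72 h at 37 °C, and viability read by CellTiter-Glo luminescence; concentration-effect curves were fitted after normalization.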
* = called active by the depositor; i = inactive; ? = inconclusive; / = no result shown; ! = not confirmed by another sample. An excerpt weighted towards active compounds, which were near 8% of everything screened. Calls follow the shape of the dose curve; as a rule, active = well fitted curve in the direction sought with a large enough effect; inconclusive = small, poorly fitted or top-dose-only effect, or another doubt; inactive = no such curve, though single readings can be large; an effect the other way counts as inactive or inconclusive. Potency is read from the fitted curve at half-maximal effect.

SMILES	MCF10A rerep	HT1080 IDH1KD tx	KB-V1 cytotox	HT1080NT lethal	SW480 rerep	KB-3-1 tox
CS(=O)(=O)N1CCN(c2nc(-c3cccs3)nc3ccccc23)CC1	/	-22.4%	/	-24.3%	/	/
Cn1c(=O)[nH]c2cc3ccccc3cc21	9.7%	1.6%	1.3µM*	12.6%	-12.7%	1.64µM*
c1ccc(COc2ccccc2CNC23CC4CC(CC(C4)C2)C3)cc1	23.2%	16.4µM*	?	13µM*	?	?
CCOC(=O)c1ccc(NC(=O)C2(c3ccccc3)CCCC2)cc1	25.5%	0.6%	14.6µM*	4.3%	-7.4%	i
CCCNC(=O)c1cc2nc(-c3ccc(Br)cc3)cc(C(F)(F)F)n2n1	/	/	i	/	/	i
CCN(CC)c1ccc(/C=N/N=C(c2ccccc2)c2ccccc2)c(O)c1	?	-22.6%	?	-6.1%	23.1µM*	i
O=C(NCc1ccc(F)cc1)c1ccc(CS(=O)(=O)c2ccc(Br)cc2)o1	?	-20.6%	13µM*	-6.0%	-12.1%	i
O=C1/C(=C/c2ccc([N+](=O)[O-])cc2)C=C(c2ccccc2)N1c1ccccc1	17.4%	-10.4%	i	-3.5%	6.9%	i
COC1C(CO)OC(n2c3c(Cl)cccc3c3c4c(c5c6cccc(Cl)c6[nH]c5c32)C(=O)NC4=O)C(O)C1O (stereo not given)	-4.8%	5.8µM*	i	4.61µM*	1.64µM*	8.2µM*
CC1(C(=O)Nc2cccc3cccnc23)CCN1Cc1cccc2c1OCO2 (stereo not given)	/	?	?	6.51µM*	/	?
COc1ccccc1NC(=O)N1CCN(c2ccnc3cc(Cl)ccc23)CC1	-7.4%	-22.0%	i	-1.5%	-5.7%	i
CCOC(=O)c1cccc(Nc2nc(-c3cccnc3)nc3ccccc23)c1	23.1µM*	?	?	20.6µM*	?	?
Cc1ccc(CNC(=O)c2ccc(NS(=O)(=O)c3c(C)noc3C)cc2)cc1	3.7%	-6.3%	i	-3.9%	-5.7%	i
CCc1cc2cccc(C)c2nc1SCC(=O)N1CCN(C(=O)c2ccco2)CC1	?	1.8%	i	-2.2%	3.9%	i
COc1c(F)cccc1C1=CC(=O)C[C@H](c2ccc3c(c2)OCO3)C1	12.7%	0.4%	i	-3.8%	-4.0%	i
CCOc1ccc2nc(NCCCNS(=O)(=O)c3ccc(F)cc3)c(C#N)cc2c1	2.06µM*	-12.1%	i	-2.1%	?	18.4µM*
O=C(NNC(=O)C1[C@H]2CCCC[C@@H]12)c1ccc(=O)oc1 (stereo not given in full)	14.3%	-1.5%	?	11.7%	2.31µM*	i
CCc1cc2cc3c(cc2nc1SCC(=O)Nc1nnc(C)s1)OCCO3	3.26µM*	-0.4%	?	2.8%	16.4µM*	i
COc1ccc([N+](=O)[O-])cc1NC(=O)C(C)N1CCCC1 (stereo not given)	-5.0%	8.4%	i	-10.9%	-5.8%	i
c1ccc(Cn2c(Cn3c(-c4cnccn4)nc4ccccc43)nc3ccccc32)cc1	/	-16.1%	9.2µM*	?	/	i
Clc1ccccc1Cn1nnc2c(N3CCCC3)ncnc21	7.7%	20µM*	i	?	-4.3%	i
CC(C)Oc1ccc(-c2nc(-c3cccnc3)no2)cc1	/	/	i	/	/	i
CCCC(=O)Nc1ccc(C(=O)NCCc2ccc(F)cc2)cc1	-2.5%	29.8%	14.6µM*	17.1%	5.3%	i
Cc1ccc(CNC(=O)NCc2noc3ccc(C)cc23)cc1	/	/	i	/	/	i
Cc1c(Cc2ccc3c(c2)OCO3)sc(NC(=O)c2ccccc2)c1C(N)=O	13µM*	?	?	?	8.9%	?
SMILES	MCF10A rerep	HT1080 IDH1KD tx	KB-V1 cytotox	HT1080NT lethal	SW480 rerep	KB-3-1 tox
COCC1CCCCN1C(=O)CCCn1nnnc1CN1CCC(C)CC1 (stereo not given)	2.3%	-8.2%	/	-8.4%	-8.2%	/
CCOC(=O)/C=C/C(=O)N1CCN(C(=O)/C=C/C(=O)OCC)CC1	14.6µM*	-23.7%	i	-9.0%	?	i
COP(=O)(OC)c1nc(-c2cccc3ccccc23)oc1NCc1ccccc1	18.4µM*	-0.3%	11.6µM*	-14.4%	13µM*	?
CCOc1ccc2nc(NCCCNS(=O)(=O)c3ccccc3)c(C#N)cc2c1	2.91µM*	2.2%	?	-0.8%	7.31µM*	?
CCn1c(=O)c(C(=O)Nc2nc3ccccc3[nH]2)c(O)c2ccccc21	9.2µM*	10.3µM*	1.16µM*	7.31µM*	?	11.6µM*
COc1cc(NC(=O)C(CC(C)C)NS(=O)(=O)c2ccc3c(c2)CCN3C(C)=O)cc(OC)c1 (stereo not given)	/	/	?	/	/	i
O=C(C1=C(O)C(=O)N(CCc2ccccc2)C1c1cccs1)c1ccco1 (stereo not given)	-2.0%	-1.8%	?	-6.7%	-7.6%	i
COC(=O)c1c(NC(=O)CN2CCCc3ccccc32)sc(C)c1C	14.6µM*	-22.3%	?	-5.7%	?	i
Cc1noc(C)c1C(=O)N1CCN(c2ccccc2O)CC1	-2.8%	14.3%	i	5.9%	-4.7%	i
O=C(Nc1ccnn1C1CCN(C(=O)c2cc(Cl)ccc2F)CC1)C1CCOC1 (stereo not given)	0.9%	?	?	?	-7.5%	i
Clc1ccc(/C=C/c2ccnc3ccccc23)c(Cl)c1	/	/	i	/	/	?
COc1ccccc1Cc1c(-c2ccc(Cl)cc2)nc2c(C)cc(Br)cn12	/	?	?	?	/	16.4µM*
CN(C)CCC(=O)N1c2ccccc2Sc2ccc(Cl)cc21	?	?	i	-3.5%	?	i
Cc1nn2c(NCc3ccccn3)cc(C(C)C)nc2c1-c1ccccc1	?	?	?	-26.7%	?	i
Cc1cc(C(C)(C)C)cc(C)c1CCNC(=O)c1c(C)noc1C	?	?	?	?	26.4%	?
CCOC(=O)c1c(C)[nH]c(C(=O)OCC(=O)N2CCc3ccccc32)c1C	2.5%	8.2%	i	15.6%	-3.9%	i
